# The source made the active and inactive calls. Cut-off read from the data, not from the text of the source, unless noted: active = inhibition above about 44%; inactive = the rest.
# Biological target: Steroidogenic factor 1 (Homo sapiens) (UniProt Q13285)
# Assay: inverse agonism at SF1 nuclear receptor – cell-based, luminescence, high throughput, counter-screen for LRH-1 inverse agonist project (AID 651614);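 note: cells cotransfected with StAR promoter reporter and SF1 expression vector; 0% = vehicle on cells with receptor and 100% = vehicle on cells lacking receptor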
# Conditions: cell-based SF1 luciferase reporter, at 3.6 µM, hits give high values
# Steroidogenic factor 1 (Homo sapiens), sequence (Q13285 whole entry, looked up): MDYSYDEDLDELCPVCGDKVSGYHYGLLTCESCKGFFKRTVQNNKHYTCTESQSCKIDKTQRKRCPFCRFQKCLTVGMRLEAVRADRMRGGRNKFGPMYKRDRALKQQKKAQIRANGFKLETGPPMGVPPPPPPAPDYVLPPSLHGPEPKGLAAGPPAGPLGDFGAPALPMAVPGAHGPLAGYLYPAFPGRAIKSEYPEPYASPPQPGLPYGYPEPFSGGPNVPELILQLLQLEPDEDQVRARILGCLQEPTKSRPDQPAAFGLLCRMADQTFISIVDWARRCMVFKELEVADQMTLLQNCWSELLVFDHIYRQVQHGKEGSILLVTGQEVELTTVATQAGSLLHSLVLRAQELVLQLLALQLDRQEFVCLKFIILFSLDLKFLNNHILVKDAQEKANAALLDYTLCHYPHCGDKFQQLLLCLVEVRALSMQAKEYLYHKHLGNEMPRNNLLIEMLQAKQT
row,SMILES,inhibition
1,CN(C)c1ccc(CNc2ncnc3sccc23)cc1,47.9% (active)
2,COc1ccc(S(=O)(=O)Nc2cc3c4c(oc3c3ccccc23)CCCC4=O)cc1,65.9% (active)
3,CC(/C=C(\NC(=O)c1ccccc1)C(=O)N=Nc1c(O)[nH]c2ccc(C)cc12)=C\c1ccccc1,30.2% (inactive)
4,O=c1[nH]c2cc3ccccc3cc2nc1-c1nnnn1C1CCCC1,44.6% (active)
5,O=C(NNc1c(F)c(F)cc(F)c1F)C1CCN(S(=O)(=O)c2ccccc2F)CC1,22.4% (inactive)
6,CC(C)C(=O)Nc1ccc(C(=O)CN2C(=O)NC3(CCOc4ccccc43)C2=O)cc1 (stereo not given),36.7% (inactive)
7,Cc1ccccc1OCC(=O)N/N=C/c1ccc([N+](=O)[O-])o1,60% (active)
8,O=C(Nc1ccc2c(c1)CCCN2C(=O)c1ccco1)c1cc([N+](=O)[O-])ccc1Cl,59.1% (active)
9,O=C(Nc1ccc(S(=O)(=O)N2CCCC2)cc1)c1ccc([N+](=O)[O-])o1,62.7% (active)
10,COc1cccc(-c2cnc3c(NC=O)cc(-c4ccc(S(C)(=O)=O)cc4)cn23)c1,52.4% (active)
11,O=C(c1ccccc1Br)N1CCN(c2ccc([N+](=O)[O-])c(N3CCOCC3)c2)CC1,38.9% (inactive)
12,C#CCN(C[C@@H]1[C@@H](OC(=O)NCc2ccc(OC)c(OC)c2)[C@@H](OC(=O)NCc2ccc(OC)c(OC)c2)CN(C(=O)OC(C)C)N1C(=O)OC(C)C)S(=O)(=O)c1ccc(C)cc1,30.1% (inactive)
13,COCCNc1ncnc2c1ncn2[C@H]1CN(CCc2ccccc2)C[C@@H](CO)O1,24.9% (inactive)
14,CC(=O)N1CCN(c2cc(N3CCCC3)c(F)cc2[N+](=O)[O-])CC1,48.7% (active)
15,NC(=S)NNc1cc(Cl)cc(Cl)c1,40.4% (inactive)
16,COc1ccc(-c2ccc(C(=O)NCc3ccncc3)c3occc23)c(C)c1,70.1% (active)
17,CCOC(=O)c1cc(C#N)c(N2CCCCC2)nc1-c1ccccc1,40.6% (inactive)
18,CCCc1cc(=O)oc2cc(OCC(=O)NCCc3ccc(S(N)(=O)=O)cc3)ccc12,51.1% (active)

row,SMILES,inhibition
1,CC(=O)Nc1ccc(NC(=O)CSc2nnc(COc3ccccc3C)n2CC2CCCO2)cc1 (stereo not given),57.3% (active)
2,CCCCSc1nc(SCC(=O)NCc2ccco2)c2c3c(sc2n1)COC(C)(CC)C3 (stereo not given),44.6% (active)
3,COC(=O)c1ccc(NC(=O)CSc2nnc(C)n2CC2CCCO2)cc1 (stereo not given),40.7% (inactive)
4,O=C(COC(=O)CCN1C(=O)C2CC=CCC2C1=O)NCCc1ccc(F)cc1 (stereo not given),55% (active)
5,COc1ccc(C(=O)Nc2cnccn2)cc1[N+](=O)[O-],26.4% (inactive)
6,COc1ccc(CCNC(=O)CN2C(=O)C3(OCCCO3)c3ccccc32)cc1OC,52.5% (active)
7,CCn1c2ccccc2c2cc(C3C(C#N)=C(N)Oc4n[nH]c(COC)c43)ccc21 (stereo not given),51.7% (active)
8,CCN(CC)c1nc(C)c(C(C)=O)cc1C#N,57% (active)
9,CC1(C)CC(=O)C=C(c2ccc3c(c2)OCO3)C1,42.1% (inactive)
10,CCOc1ccc(CCNC(=O)COC(=O)c2nc(Cl)ccc2Cl)cc1OCC,28.2% (inactive)
11,O=C(NCc1ccco1)c1nn(-c2ccccc2)c(=O)c2ccccc12,53.4% (active)
12,COc1ccccc1-c1cc(NC=O)c2ncc(-c3ccc(S(C)(=O)=O)cc3)n2c1,46.9% (active)
13,COc1ccccc1NC(=O)c1ccc(NC(=O)COC(=O)C(C)C)cc1,55.7% (active)
14,O=C(OCC(=O)N1CCN(c2ccccc2)CC1)c1ccc2ccccc2n1,22.3% (inactive)
15,CC(=O)Nc1cccc(C(=O)OCC(=O)N2CCN(C(=O)COC(=O)c3cccc(NC(C)=O)c3)CC2)c1,47.6% (active)
16,Cc1ccsc1CNc1ncnc2ccc(-c3c(C)noc3C)cc12,28.7% (inactive)
17,CCOc1ccc(OCCN2C(=O)NC(Cc3c[nH]c4ccccc34)C2=O)cc1 (stereo not given),58.2% (active)

# System: not listed separately
# Assay: compounds suppressing VP16-driven luciferase signal – cell-based, luminescence, high throughput, counter-screen for LRH-1 inverse agonist project (AID 651615; in the data active = inhibition above about 33%)
# Conditions: Gal4-VP16 luciferase reporter cells, at 3.6 µM, hits give high values
row,SMILES,inhibition
1,CN(C)c1ccc(CNc2ncnc3sccc23)cc1,42.5% (active)
2,COc1ccc(S(=O)(=O)Nc2cc3c4c(oc3c3ccccc23)CCCC4=O)cc1,-1.29% (inactive)
3,CC(/C=C(\NC(=O)c1ccccc1)C(=O)N=Nc1c(O)[nH]c2ccc(C)cc12)=C\c1ccccc1,14.1% (inactive)
4,O=c1[nH]c2cc3ccccc3cc2nc1-c1nnnn1C1CCCC1,8.72% (inactive)
5,O=C(NNc1c(F)c(F)cc(F)c1F)C1CCN(S(=O)(=O)c2ccccc2F)CC1,4.32% (inactive)
6,CC(C)C(=O)Nc1ccc(C(=O)CN2C(=O)NC3(CCOc4ccccc43)C2=O)cc1 (stereo not given),7.98% (inactive)
7,Cc1ccccc1OCC(=O)N/N=C/c1ccc([N+](=O)[O-])o1,9.63% (inactive)
8,O=C(Nc1ccc2c(c1)CCCN2C(=O)c1ccco1)c1cc([N+](=O)[O-])ccc1Cl,33.9% (active)
9,O=C(Nc1ccc(S(=O)(=O)N2CCCC2)cc1)c1ccc([N+](=O)[O-])o1,15.1% (inactive)
10,COc1cccc(-c2cnc3c(NC=O)cc(-c4ccc(S(C)(=O)=O)cc4)cn23)c1,-0.78% (inactive)
11,O=C(c1ccccc1Br)N1CCN(c2ccc([N+](=O)[O-])c(N3CCOCC3)c2)CC1,-4.88% (inactive)
12,C#CCN(C[C@@H]1[C@@H](OC(=O)NCc2ccc(OC)c(OC)c2)[C@@H](OC(=O)NCc2ccc(OC)c(OC)c2)CN(C(=O)OC(C)C)N1C(=O)OC(C)C)S(=O)(=O)c1ccc(C)cc1,10.3% (inactive)
13,COCCNc1ncnc2c1ncn2[C@H]1CN(CCc2ccccc2)C[C@@H](CO)O1,3.57% (inactive)
14,CC(=O)N1CCN(c2cc(N3CCCC3)c(F)cc2[N+](=O)[O-])CC1,-0.47% (inactive)
15,NC(=S)NNc1cc(Cl)cc(Cl)c1,11.7% (inactive)
16,COc1ccc(-c2ccc(C(=O)NCc3ccncc3)c3occc23)c(C)c1,46.4% (active)
17,CCOC(=O)c1cc(C#N)c(N2CCCCC2)nc1-c1ccccc1,-5.07% (inactive)
18,CCCc1cc(=O)oc2cc(OCC(=O)NCCc3ccc(S(N)(=O)=O)cc3)ccc12,4.44% (inactive)

row,SMILES,inhibition
1,CC(=O)Nc1ccc(NC(=O)CSc2nnc(COc3ccccc3C)n2CC2CCCO2)cc1 (stereo not given),-5.23% (inactive)
2,CCCCSc1nc(SCC(=O)NCc2ccco2)c2c3c(sc2n1)COC(C)(CC)C3 (stereo not given),-1.29% (inactive)
3,COC(=O)c1ccc(NC(=O)CSc2nnc(C)n2CC2CCCO2)cc1 (stereo not given),-3.65% (inactive)
4,O=C(COC(=O)CCN1C(=O)C2CC=CCC2C1=O)NCCc1ccc(F)cc1 (stereo not given),-1.34% (inactive)
5,COc1ccc(C(=O)Nc2cnccn2)cc1[N+](=O)[O-],4.88% (inactive)
6,COc1ccc(CCNC(=O)CN2C(=O)C3(OCCCO3)c3ccccc32)cc1OC,-9.46% (inactive)
7,CCn1c2ccccc2c2cc(C3C(C#N)=C(N)Oc4n[nH]c(COC)c43)ccc21 (stereo not given),14.3% (inactive)
8,CCN(CC)c1nc(C)c(C(C)=O)cc1C#N,12% (inactive)
9,CC1(C)CC(=O)C=C(c2ccc3c(c2)OCO3)C1,2.47% (inactive)
10,CCOc1ccc(CCNC(=O)COC(=O)c2nc(Cl)ccc2Cl)cc1OCC,-0.88% (inactive)
11,O=C(NCc1ccco1)c1nn(-c2ccccc2)c(=O)c2ccccc12,-14.1% (inactive)
12,COc1ccccc1-c1cc(NC=O)c2ncc(-c3ccc(S(C)(=O)=O)cc3)n2c1,-33.2% (inactive)
13,COc1ccccc1NC(=O)c1ccc(NC(=O)COC(=O)C(C)C)cc1,-39.4% (inactive)
14,O=C(OCC(=O)N1CCN(c2ccccc2)CC1)c1ccc2ccccc2n1,2.06% (inactive)
15,CC(=O)Nc1cccc(C(=O)OCC(=O)N2CCN(C(=O)COC(=O)c3cccc(NC(C)=O)c3)CC2)c1,-10.3% (inactive)
16,Cc1ccsc1CNc1ncnc2ccc(-c3c(C)noc3C)cc12,-142% (inactive)
17,CCOc1ccc(OCCN2C(=O)NC(Cc3c[nH]c4ccccc34)C2=O)cc1 (stereo not given),4.66% (inactive)
